Drawing on PubChem BioAssay (NCI), this text covers growth for 40 compounds.

The panel holds about 83,000 compounds, 20% with a hit somewhere; the sample as a whole holds those more often.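 Note: values are percent growth. 100 is the growth of untreated cells, values between 100 and 0 indicate rising inhibition; between -100 and 0 indicates cell death.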 Unmarked numbers belong to inactive results. The source made the active and inactive calls. Rule for the calls: active = growth percent below 10; inactive = the rest.

For the assay, the system named is MDA-MB-468 breast. Briefly: NCI-60 one-dose screen, 48 h (100 = growth as untreated, 0 = no growth, -100 = all killed). To be noted: 10 µM unless noted.
On to `Cc1cc(NC(=O)c2cnc(N3CCN(CCOCCOCCOCCOCCC(=O)N[C@H](C(=O)N4C[C@H](O)C[C@H]4C(=O)N[C@@H](C)c4ccc(-c5scnc5C)cc4)C(C)(C)C)CC3)cn2)c2ncccc2c1`, for which the growth is -57.9% (active).

On to `O=C(NC(=S)N1CC=CCC1)c1ccccc1`, for which the growth was 121%.

`COc1ccc(CC(C)=C(c2ccc(OCCN3CCCC3)cc2)c2ccc(OCCN3CCCC3)cc2)cc1`: the growth is -85.2% (active).

For the compound `CC(C)NCCCCCNc1cc(O)cc2cccnc12`, the growth was 18.6%.

`CCOC(=O)Cn1c(=O)c2sc3ncccc3c2n2nnc(-c3ccccc3)c12`: the growth was 119%.

For `CCCN(CCSSCCNc1nc(N(C)O)nc(N(C)O)n1)c1nc(N(C)O)nc(N(C)O)n1`, the growth is 15.8%.

In the case of `Cn1cc(-c2nonc2-c2cn(C)c3ccc(F)cc23)c2ccccc21`, the growth was 0.775% (active).

On to `O=C1CSC(c2ccccc2Cl)N1c1nnc(Cn2cnnc2)o1` (stereo not given), for which the growth is 27.2%.

Turning to `CN(C)c1ccc(/C=C/C2=[N+](C)c3ccccc3C2(C)C)cc1`, the growth was 6.5% (active).

For the compound `CC(C)OCc1cc(CN2CCN(c3cccc(Cl)c3)CC2)c(O)c2ncccc12`, the growth was -15.4% (active).

For the compound `O=S(=O)(O)c1ccc(N=NSc2ccc3ccccc3c2)cc1`, the growth was 108%.

For `Cc1ccc(S(=O)(=O)c2c(COC(=O)c3cccc(C)c3)c(-c3ccccc3)nn2C)cc1`, the growth is -83.9% (active).

Take `COc1cccc2c1C(=O)c1c(O)c3c(c(O)c1C2=O)C[C@@](O)(C(=O)CO)C[C@@H]3OC1C[C@H](N)[C@H](O)[C@H](C)O1` (stereo not given in full): the growth is -68.8% (active).

On to `COc1ccc(-c2nc3ncccn3c2-c2nnc(-c3ccc(F)cc3)o2)cc1`, for which the growth was 100%.

On to `CSc1nc2nc3c(c(-c4ccc(C)cc4)c2c(=O)[nH]1)CN(C)C/C3=C\c1ccc(C)cc1`, for which the growth was 74.7%.

Turning to `Cc1cc(-c2ccc(N(C)C)cc2)c2sc(=O)[nH]c2n1`, the growth is 80%.

On to `CCCCCCCCCCCCC[N+](C)(C)Cc1ccccc1`, for which the growth was -25.3% (active).

In the case of `c1ccc2c(c1)Oc1cccnc1-n1nccc1-2`, the growth is 94.7%.

`CCCC[N+](CCCC)=c1ccc2nc3c(C)cc(N(CC)CC)cc3sc-2c1`: the growth is -45.9% (active).

Take `Cc1cc2nc3c4cc([N+](=O)[O-])cc([N+](=O)[O-])c4n(CCN(C)C)c3nc2cc1C`: the growth is 104%.

On to `c1ccc(-c2c(-c3ccccc3)[n+](Cc3ccc4ccccc4c3)c(-c3cccc4ccccc34)n2Cc2ccc3ccccc3c2)cc1`, for which the growth was -62.3% (active).

For the compound `CNC(=O)c1cc(N2CCc3cc(NC(=O)Nc4ccc(N5CCOCC5)c(C(F)(F)F)c4)ccc32)ccn1`, the growth was 49.6%.

On to `Cc1ccc(Nc2cc(N)nc(N)n2)cc1Cl`, for which the growth was 77.8%.

For `O=C(CCCn1c(=O)c2sc3ccccc3c2n2nnc(-c3ccccc3)c12)NCCc1cnc[nH]1`, the growth was -42.1% (active).

Turning to `O=C(NNc1nc2cc(F)c(F)cc2n2cccc12)c1cccnn1`, the growth is -11.1% (active).

`COc1ccc(/C=C\C(=O)/C=C/c2ccc(OC)cc2)cc1`: the growth was 18.7%.

Consider `C#C[C@H](O)/C=C/CCCCCCC#C[C@H](O)CC[C@@H](O)C#CCCCCCC/C=C/[C@@H](O)C#C`, for which the growth is 97.6%.

Consider `CC(=O)c1cc2c(N)c(C(=O)Nc3ccccc3)sc2nc1C`, for which the growth is 24.3%.

Turning to `N#C/C(=C\c1ccc(Br)cc1)n1nnc2cc(F)c(F)cc21`, the growth is -6.6% (active).

For `COc1nc2c(cc1S(=O)(=O)c1ccccc1)CCc1c-2cnn1-c1ccccc1`, the growth is 45.3%.

Consider `Cc1[nH]c(C(=O)Nc2ccc(C(N)=O)cc2OC(C)C)c(Cl)c1Cl`, for which the growth was 68.4%.

`O=C(/C=C/c1ccccc1)CC(c1ccccc1)N1CCOCC1` (stereo not given): the growth is 92.4%.

On to `CC(C)(CCCN=C(N)Nc1ccc(Cl)cc1)c1ccc(F)cc1`, for which the growth is 16.1%.

`NCCOc1ncccc1/C=C1\C2C=CC=CC2C2C=CC(F)=CC12` (stereo not given): the growth is -7.18% (active).

As for `Oc1ccc(N=Cc2ccccc2O)cc1`, the growth is 93.3%.

`CC(=O)c1c(C)[nH]c(-c2nc3ccc(N4CCN(C)CC4)cc3[nH]2)c1-c1ccc(N(C)C)cc1`: the growth is 21%.

`Cn1ccnc1C(=O)/C=C/c1ccc(CC(=O)Nc2ccc(Cl)cc2)cc1`: the growth was -15.4% (active).

Take `CC(C)(C)CC(C)(C)c1ccc(OCCOCC[N+](C)(C)Cc2ccccc2)cc1`: the growth was -81.8% (active).

Turning to `O=P(O)(O)OCC(O)CO` (stereo not given), the growth was 100%.

In the case of `COc1ccccc1/C(C)=N/NC(=O)CSc1nc2ccccc2c(=O)n1Cc1ccc(S(N)(=O)=O)cc1`, the growth was 98.8%.
